This is an account of results in PubChem BioAssay (Tox21).

In assay [1] the target is Thyrotropin receptor (Homo sapiens) (UniProt P16473). Briefly: qHTS assay to identify small molecule agonists of the thyroid stimulating hormone receptor (TSHR) signaling pathway (AID 1224843; calls by dose curve; further: nearly all actives have a fitted effect of over 45% in size; further: potency means the concentration at half of the fitted maximal effect). The essentials: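 Agonist activity read as cAMP rise via d2/cryptate HTRF competition, 1 h room-temperature detection, in HEK293 cells expressing TSHR. Fifteen-point titrations, each run in triplicate, with a 30 min room-temperature incubation beforehand.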
Sequence of Thyrotropin receptor (Homo sapiens) (P16473 whole entry, looked up): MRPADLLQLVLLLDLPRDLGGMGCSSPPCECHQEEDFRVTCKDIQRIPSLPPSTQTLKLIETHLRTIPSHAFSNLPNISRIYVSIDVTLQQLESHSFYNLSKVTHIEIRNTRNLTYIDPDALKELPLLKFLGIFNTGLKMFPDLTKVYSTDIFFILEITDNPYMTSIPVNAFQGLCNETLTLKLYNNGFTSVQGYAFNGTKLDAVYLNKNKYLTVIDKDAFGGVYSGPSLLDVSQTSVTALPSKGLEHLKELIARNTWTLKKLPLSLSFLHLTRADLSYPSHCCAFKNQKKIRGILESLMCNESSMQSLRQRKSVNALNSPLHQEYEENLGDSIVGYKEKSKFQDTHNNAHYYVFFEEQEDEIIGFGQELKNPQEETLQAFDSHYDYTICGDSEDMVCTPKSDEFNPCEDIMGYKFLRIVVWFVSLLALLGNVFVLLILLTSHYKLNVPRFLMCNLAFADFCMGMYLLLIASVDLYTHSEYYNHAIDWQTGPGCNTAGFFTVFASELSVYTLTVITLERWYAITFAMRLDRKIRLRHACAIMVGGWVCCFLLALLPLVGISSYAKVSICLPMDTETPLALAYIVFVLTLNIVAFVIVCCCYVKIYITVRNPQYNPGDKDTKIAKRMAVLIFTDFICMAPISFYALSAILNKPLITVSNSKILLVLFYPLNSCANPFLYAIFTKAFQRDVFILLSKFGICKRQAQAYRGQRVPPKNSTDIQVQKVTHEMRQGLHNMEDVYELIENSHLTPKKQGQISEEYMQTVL

A short description of assay [2]: qHTS assay to identify small molecule agonists of the hypoxia (HIF-1) signaling pathway - cell viability counter screen (AID 1224844; calls by dose curve; further: nearly all actives have a fitted effect of over 50% in size; further: potency means the concentration at half of the fitted maximal effect). In a few lines: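 Same wells as the HIF-1 reporter screen; ME-180 cells carrying HRE-bla, 17 hr treatment at 37C; CellTiter-Glo luminescence read after 30 min at room temperature.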
(Quantitative high-throughput screening tests each substance at several concentrations.)

The nature of assay [3]: qHTS assay to identify small molecule agonists of H2AX (AID 1224845; active means well fitted activation curve with a large enough effect in the signal ratio in the repeat runs, not every such curve was filed as active; the % refers to the signal ratio). The essentials:
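Phospho-H2AX Ser139 measured by HTRF (ex 320 nm; em 665 and 620 nm) after 24 hr antibody incubation. Compounds, 15 concentrations, 0.76% DMSO, were applied to CHO-K1 cells for 3hr at 37C before lysis.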

Assay [4] in a line: qHTS RealTime-Glo MT Cell Viability Assay in HepG2 cells - 24 hour (AID 1224867). Further: nearly all actives have a fitted effect of over 50% in size. Further: potency means the concentration at half of the fitted maximal effect. In a few lines:
(§1)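 Luminescence read-out: viable HepG2 cells reduce a prosubstrate to a NanoLuc substrate, giving a signal proportional to live cell number. Reads taken at 0, 8, 16, 24, 32 and 40 h of compound exposure at 37 C.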

The nature of assay [5]: A CellTox Green Cytotoxicity Assay to monitor cytotoxicity in HEK293 cells - 0 hour (AID 1224869). Further: nearly all actives have a fitted effect of over 50% in size. The essentials: (§2)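 Homogeneous no-lysis format: HEK293 cell suspension mixed with CellTox Green reagent, seeded, incubated 5 h at 37 C/5% CO2, then dosed by pintool with compound in DMSO.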
Assay [6] can be described thus: qHTS RealTime-Glo MT Cell Viability Assay in HepG2 cells - 40 hour (AID 1224870). Further: nearly all actives have a fitted effect of over 50% in size. Further: potency means the concentration at half of the fitted maximal effect. In a few lines:
(§3)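 Real-time viability: cells seeded at 600 per well together with NanoLuc and cell-permeant prosubstrate, compounds added after 5 h incubation. Luminescence tracked at 0, 8, 16, 24, 32 and 40 h of exposure.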

The nature of assay [7]: A CellTox Green Cytotoxicity Assay to monitor cytotoxicity in HEK293 cells - 40 hour (AID 1224871). Further: nearly all actives have a fitted effect of over 45% in size. The essentials: as §2
Assay [8] is described as follows: qHTS RealTime-Glo MT Cell Viability Assay in HepG2 cells - 8 hour (AID 1224873). Further: nearly all actives have a fitted effect of over 55% in size. In a few lines: as §3
Assay [9] in a line: A CellTox Green Cytotoxicity Assay to monitor cytotoxicity in HEK293 cells - 24 hour (AID 1224875). Further: nearly all actives have a fitted effect of over 45% in size. In a few lines: as §2
Assay [10] can be described thus: qHTS RealTime-Glo MT Cell Viability Assay in HepG2 cells - 32 hour (AID 1224877). Further: nearly all actives have a fitted effect of over 55% in size. Further: potency means the concentration at half of the fitted maximal effect. In a few lines: as §1
A short description of assay [11]: A CellTox Green Cytotoxicity Assay to monitor cytotoxicity in HepG2 cells - 24 hour (AID 1224878). Further: nearly all actives have a fitted effect of over 45% in size. In a few lines: (§4)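 Fluorescent DNA-binding dye, 600 HepG2 cells/well, 5 h preincubation then compound in DMSO; same plates read at 0–40 h, 37 C.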
The nature of assay [12]: A CellTox Green Cytotoxicity Assay to monitor cytotoxicity in HepG2 cells - 40 hour (AID 1224879). Further: nearly all actives have a fitted effect of over 40% in size. Further: potency means the concentration at half of the fitted maximal effect. In a few lines:
as §4

Assay [13] can be described thus: qHTS assay to identify small molecule agonists of the hypoxia (HIF-1) signaling pathway (AID 1224846; active means well fitted activation curve with a large enough effect in the signal ratio in the repeat runs, not every such curve was filed as active; the % refers to the signal ratio). In a few lines:
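In ME-180 cells bearing an HRE-bla construct, 17 h treatment with DMSO-dissolved compounds at 37C was followed by CCF4-AM loading to quantify reporter induction.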

Assay [14] in a line: qHTS assay to identify small molecule antagonists of the estrogen related receptor (ERR) signaling pathway from Tox21 library (AID 1224848). Further: nearly all actives have a fitted effect of over 50% in size. Further: potency means the concentration at half of the fitted maximal effect. The essentials: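 Luciferase luminescence (ONE-Glo, 30 min room temperature) was the read-out. Cells of the NTP-supplied ERR line, 2,000 per well, were given 6 h at 37 C before compound addition in DMSO and 18 h exposure at 37 C.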
The nature of assay [15]: qHTS assay to identify small molecule agonists of the estrogen related receptor (ERR) signaling pathway from Tox21 library (AID 1224849; calls by dose curve; further: nearly all actives have a fitted effect of over 15% in size). Conditions: ERR reporter cell line, ONE-Glo luciferase, 18 h; at 92.4 µM (top of the series) unless noted. In a few lines:
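Reporter cells (ERR, NTP source) treated with Tox21 10K compounds 18 h, 37 C. Readout: ONE-Glo luminescence, 30 min RT.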

Assay [16] is described as follows: qHTS RealTime-Glo MT Cell Viability Assay in HEK293 cells - 32 hour (AID 1224868). Further: nearly all actives have a fitted effect of over 50% in size. Further: potency means the concentration at half of the fitted maximal effect. In a few lines: (§5)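 Nonlytic real-time viability readout: viable cells convert prosubstrate to NanoLuc substrate, giving luminescence proportional to live cell number. HEK293, 600 cells/well, compound added after 5 h, continuous culture at 37 C.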
Assay [17] can be described thus: qHTS RealTime-Glo MT Cell Viability Assay in HEK293 cells - 16 hour (AID 1224872). Further: nearly all actives have a fitted effect of over 50% in size. Further: potency means the concentration at half of the fitted maximal effect. The essentials: as §5
The nature of assay [18]: qHTS RealTime-Glo MT Cell Viability Assay in HEK293 cells - 40 hour (AID 1224874). Further: nearly all actives have a fitted effect of over 50% in size. Further: potency means the concentration at half of the fitted maximal effect. Conditions: RealTime-Glo luminescence; max response: active compounds read low. In a few lines:
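Measured as luminescence from the same continuously cultured HEK293 wells at successive time points (0, 8, 16, 24, 32, 40 h) after compound addition. Reagent present from seeding; dosing at 5 h; incubation 37 C.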

The nature of assay [19]: A CellTox Green Cytotoxicity Assay to monitor cytotoxicity in HepG2 cells - 16 hour (AID 1224876). Further: nearly all actives have a fitted effect of over 45% in size. In a few lines: as §4
Assay [20] in a line: qHTS assay to identify small molecule agonists of H2AX - cell viability counter screen (AID 1224847; calls by dose curve; further: top concentration of the series differs between compounds; nearly all actives have a fitted effect of over 30% in size). In a few lines:
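Cytotoxicity counter screen in wild-type CHO-K1 cells: a 3 hr compound treatment at 37C across 15 concentrations, followed by CellTiter-Glo luminescence to gauge viable cells.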

Unmarked numbers belong to inactive results. Records with an inconclusive call do not appear. Calls of active or inactive are those of the source. Unless noted, the call rests on the fitted dose curve; in most records, active means well fitted curve in the direction sought with a large enough effect in the repeat runs; inconclusive means weak or mixed curves; inactive means no such curve, though single readings can be large; an effect the other way counts as inactive or inconclusive.
On the % scale 0 is the no-effect control and ±100 the full control effect.

As to `CCOC(=O)[C@]1(c2ccccc2)Oc2ccccc2[C@@H]1N`, the Potency result in assay [1], in [2], in assay [3], in [4], in assay [5] and in [6] was “inactive” in each case. The Potency result in assay [7], in [8], in assay [9], in assay [10], in assay [11] and in [12] was “inactive” in each case.

On to `CCCCc1c(C)nc(NCC)nc1OS(=O)(=O)N(C)C`, for which the Potency entry in assay [1], in assay [2], in assay [3], in assay [4], in assay [5] and in assay [7] was “inactive” in each case. For the same compound, the Potency result in assay [8], in [9], in [19], in [10], in assay [11] and in assay [12] was “inactive” each time. Besides, the compound was called inactive in assay [13]. Further, the Potency in assay [14] is 30.6 µM (active); in assay [16], 11 µM (active); in [17], 12.3 µM (active); in assay [18] it was 13.8 µM (active). The activity change, positive = activation in assay [15] is -48.3%.

With `CCCC(Cn1cncn1)c1ccc(Cl)cc1Cl` (centres undefined), the Potency result in [1], in assay [2], in assay [3], in [4], in [5] and in assay [6] was “inactive” throughout. Moreover, the Potency result in [10] was “inactive”. Also, the result in assay [13] was inactive. For the same compound, the values for the Potency in assay [14], in assay [16] and in assay [18] were 30.6 µM (active), 21.9 µM (active) and 21.9 µM (active), respectively. Besides, in [15], the activity change, positive = activation is -61.7%.

As for `BrCC(Br)C1CCC(Br)C(Br)C1` (centres undefined), the Potency in assay [1] is 48.3 µM (active). In addition, the Potency entry in [2], in assay [3], in assay [4], in [5], in assay [6] and in assay [7] was “inactive” throughout. Moreover, the Potency entry in assay [8], in [9], in [19], in [10], in assay [11] and in assay [12] was “inactive” throughout. Moreover, the result in assay [13] was inactive. For the same compound, the max response in assay [18] was -20.5%.

In the case of `NC(=O)CI`, the Potency result in assay [1], in assay [3], in [14], in [5] and in [17] was “inactive” each time. The Potency in [2] was 35 µM (active); in assay [4], 13.9 µM (active); in assay [6], 6.22 µM (active); in [10], 9.86 µM (active). The activity change, positive = activation in [15] is -20%. Besides, the max response in assay [18] was 1.19%.

Take `Clc1cc(C(Cl)(Cl)Cl)cnc1Cl`: the Potency result in [1], in assay [2], in assay [20], in assay [14], in [4] and in assay [5] was “inactive” throughout. The Potency entry in [6], in assay [8], in assay [19] and in assay [10] was “inactive” in each case. Further, in [13], the compound was called inactive. Besides, the activity change, positive = activation in [15] was 0.0985%. The Potency in [16] and in assay [12] was 34.7 µM (active) throughout.

With `CCc1ccc(C(=O)NN(C(=O)c2cc(C)cc(C)c2)C(C)(C)C)cc1`, the Potency was 15.4 µM (active) in assay [1] and 30.6 µM (active) in assay [14]. The Potency result in assay [2], in assay [20], in assay [4], in [16], in assay [5] and in assay [6] was “inactive” in each case. Besides, the Potency result in assay [7], in assay [17], in [9], in assay [19], in assay [10] and in assay [11] was “inactive” each time. Also, in assay [12], the Potency result is “inactive”. The result in assay [13] was inactive. Moreover, the activity change, positive = activation in [15] is -56.4%. Further, the max response in assay [18] was -11.5%.

`CC(C)N(CCC(C(N)=O)(c1ccccc1)c1ccccn1)C(C)C` (centres undefined): the Potency entry in assay [1], in assay [2], in assay [3], in [20], in [14] and in [4] was “inactive” throughout. Further, the Potency entry in assay [16], in [5], in assay [6], in assay [7], in [17] and in [8] was “inactive” in each case. Further, the Potency result in assay [9], in assay [19], in [10], in [11] and in assay [12] was “inactive” throughout. Further, in [15], the activity change, positive = activation is 2.39% [at 42.5 µM]. Also, the max response in [18] was 2.75%.
